Results on 16 compounds are retold here after PubChem BioAssay (EPA / NIEHS).

Molecules are shown by their SMILES. Activity calls are given as the source filed them. How the source made its calls: active means hit-call score of the fitted dose curve at least 0.9, where 1 is the maximum; inactive means score below 0.9.

The nature of this experiment: CEETOX_H295R_CORTISOL: CeeTox H295R High-throughput Steroidogenesis Assay for Cortisol (AID 2283438).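 Further: cortisol secreted into medium quantified by LC-MS/MS.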 Conditions: actives raise or lower the signal. As to the method:
CEETOX_H295R is a cell-based, multiplexed-readout assay that uses H295R, a human adrenal gland cell line, with measurements taken at 48 hours after chemical dosing in a 96-well plate.CEETOX_H295R_CORTISOL is one of 23 assay component(s) measured or calculated from the CEETOX_H295R assay. It is designed to make measurements of hormone induction, a form of inducible reporter, as detected with absorbance signals by HPLC-MS-MS technology.Data from the assay component CEETOX_H295R_CORTISOL was analyzed into 1 assay endpoint. This assay endpoint, CEETOX_H295R_CORTISOL, was analyzed with bidirectional fitting relative to DMSO as the negative control and baseline of activity. Using a type of inducible reporter, gain or loss-of-signal activity using HPLC-MS-MS was used to understand synthesis of Cortisol in H295R cell line at 48hr of chemical exposure. To generalize the intended target to other relatable targets, this assay endpoint is annotated to the steroid hormone intended target family, where the subfamily is glucocorticoids.
Cell culture and media preparation procedures were conducted in accordance with OECD Test No. 456 guidelines, with minor modifications. H295R cells (ATCC CRL-2128) were expanded for 5 passages and frozen in batches in liquid nitrogen. Prior to the steroidogenesis assay, H295R cells were thawed and passed at least 4 times. The maximum passage was 10. Cells were maintained in a 1:1 mixture of DMEM/F12 supplemented with 5ml/L ITS+ Premix (BD Bioscience) and 12.5 ml/L Nu-Serum (BD Bioscience). After seeding cells into 96-well plates at 50-60% confluency, cells were allowed to adhere overnight. Prior to chemical testing, culture medium was replaced with 175 uL medium containing 10 uM forskolin to stimulate steroidogenesis for 48 hours. Following prestimulation, forskolin medium was replaced with medium containing test chemical solubilized in DMSO (ensuring a final concentration of 0.1% DMSO). Test chemicals were incubated for 48 hours, then the medium was removed and split into 2 vials containing approximately 75uL each, and stored at -80 C prior to hormone analysis. For steroid quantification, media samples were shipped to OpAns, LLC (Durham, NC) on dry ice, and samples were thawed to room temperature prior to liquid-liquid extraction. Steroid hormones were extracted from media samples using methyl tertbutyl ether (MTBE). An extra derivatization with dansyl chloride was included for estrogen (estrone and estradiol) detection only. Steroid hormones were separated by HPLC, eluted using a reverse phase C18 gradient with electrospray positive ionization, followed by quantification by tandem mass spectrometry (MS/MS). Data were acquired on a MassHunter Workstation Acquisition version B03.01 (Agilent Technologies, Inc.) and processed using MassHunter Quantitative Analysis for QQQ. Accuracy was determined for each hormone analyte from 3 standards to determine upper and lower limits of quantification (ULOQ and LLOQ, respectively) using a 7-point standard curve. Precision and accuracy of the extraction and quantification methods were calculated as the percent relative standard deviation (%RSD) of the spiked standards and percent spiked standard recovered, respectively. The goal was to achieve 100% accuracy (i.e., recover all spiked-in standard at quantification with minimal loss during run time) and good precision (i.e., have %RSD <15% to ensure reproducibility). Test medium was removed following chemical exposure, and cell viability was evaluated in the same wells by MTT. MTT procedures were as follows: after removal of test medium, 500 uL of 0.5 mg/ml of 3-[4,5-dimethylthiazol-2-y]2,5-diphenyltetrazoliumbromide solution was added to the cells. Following a 4-hour incubation at 37 C and 5% CO2 to allow formazan-crystal formation, the MTT solution was removed and blue formazan salt crystals were solubilized using 500uL anhydrous isopropanol with shaking for 20 minutes. […]
On to `CC(C)(C)CC(C)(C)c1ccc(OCCOCC[N+](C)(C)Cc2ccccc2)cc1`, for which the call was inactive.
`Cc1cc(=O)oc2cc(N(C)C)ccc12`: the call was inactive.
As to `CC=Cc1ccc(OCC)c(O)c1`, the compound was classed as inactive.
Still for that read-out and setting: for `CCCCCCCCN1CCCC1=O` the value was “inactive”; for `CC(C)Nc1nc(N)nc(Cl)n1`, “inactive”.
Consider `C=C1CC[C@H](O)C/C1=C/C=C1\CCC[C@]2(C)[C@@H]([C@H](C)/C=C/[C@H](C)C(C)C)CC[C@@H]12`, for which the AC50 is 42.5 µM (active).
Regarding `COc1ccc(CCN2CCC(Nc3nc4ccccc4n3Cc3ccc(F)cc3)CC2)cc1`, the AC50 was 1.56 µM (active).
On to `CC(CN=Cc1ccccc1O)N=Cc1ccccc1O` (stereo unspecified), for which the AC50 is 4.06 µM (active).
For `BrCc1cccc(Oc2ccccc2)c1`, the result was inactive.
On the same count and under the same terms, for `COc1ccc(N=Nc2cc(C)c(N=Nc3ccc(S(=O)(=O)O)cc3)cc2OC)cc1` the value was “inactive”; for `CCC(C)c1cc([N+](=O)[O-])cc([N+](=O)[O-])c1OC(=O)OC(C)C` (stereo unspecified), “inactive”; for `Nc1ccc(N)c2c1C(=O)c1ccccc1C2=O`, “inactive”.
The same measure, in the same setting: for `COCCc1ccc(OCC(O)CNC(C)C)cc1` (stereo unspecified) the value was “inactive”; for `CCOC(=O)[C@@H](C)Oc1ccc(Oc2nc3ccc(Cl)cc3o2)cc1`, “inactive”.
Consider `CCc1cc(C(C)(C)C)c(O)c(C(C)(C)C)c1`, for which the outcome was inactive.
Still for that read-out and setting: with `CC1(C)C(=O)N(Cl)C(=O)N1Br` the entry was “inactive”.
